An excerpt weighted towards active compounds, which were near 2.9% of everything screened.
proKLK7 act: activators of human kallikrein-7 zymogen. 0.9% of 370,000 active. AID 652039. activation, % at 7 µM. purified proKLK7, EDANS-DABCYL substrate fluorescence; 100% is mature enzyme control, 0% vehicle;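 active = activation above the mean of all tested compounds plus 3 SD, computed per campaign excluding outliers beyond control limits, cut at about 13% in these data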
PLC-gamma1 inh: blocks human PLC-gamma1 enzyme activity | P19174 | purified PLC-gamma1, fluorogenic substrate, fluorescence | inhibition, % at 12.2 µM | 0.84% of 370,000 active | AID 720700; in the data active = inhibition above about 9.5%
ADAM17 inh: ADAM17 inhibition, QFRET primary screen. P78536. recombinant ADAM17, EDANS/DABCYL FRET peptide cleavage. 0.83% of 370,000 active. inhibition, % at 6.95 µM;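 active = inhibition above the mean of compounds lying between control limits plus 3 SD, set per campaign, cut at about 8.5% in these data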
ADAM10 inh: inhibits human ADAM10 | O14672 | AID 720582 | inhibition, % at 7 µM | recombinant ADAM10, EDANS/DABCYL FRET peptide cleavage, 3 h | 0.62% of 370,000 active;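 active = inhibition above a per-campaign cutoff equal to the mean of compounds falling between control-based bounds plus 3 SD, cut at about 20% in these data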
PLC-beta3 inh: PLC-beta3 (human) inhibition, primary screen | Q01970 | Purified PLC-beta3, fluorogenic substrate, fluorescence | inhibition, % at 12.2 µM | 0.18% of 370,000 active | AID 720704
Target sequence (Q01970 whole entry, looked up): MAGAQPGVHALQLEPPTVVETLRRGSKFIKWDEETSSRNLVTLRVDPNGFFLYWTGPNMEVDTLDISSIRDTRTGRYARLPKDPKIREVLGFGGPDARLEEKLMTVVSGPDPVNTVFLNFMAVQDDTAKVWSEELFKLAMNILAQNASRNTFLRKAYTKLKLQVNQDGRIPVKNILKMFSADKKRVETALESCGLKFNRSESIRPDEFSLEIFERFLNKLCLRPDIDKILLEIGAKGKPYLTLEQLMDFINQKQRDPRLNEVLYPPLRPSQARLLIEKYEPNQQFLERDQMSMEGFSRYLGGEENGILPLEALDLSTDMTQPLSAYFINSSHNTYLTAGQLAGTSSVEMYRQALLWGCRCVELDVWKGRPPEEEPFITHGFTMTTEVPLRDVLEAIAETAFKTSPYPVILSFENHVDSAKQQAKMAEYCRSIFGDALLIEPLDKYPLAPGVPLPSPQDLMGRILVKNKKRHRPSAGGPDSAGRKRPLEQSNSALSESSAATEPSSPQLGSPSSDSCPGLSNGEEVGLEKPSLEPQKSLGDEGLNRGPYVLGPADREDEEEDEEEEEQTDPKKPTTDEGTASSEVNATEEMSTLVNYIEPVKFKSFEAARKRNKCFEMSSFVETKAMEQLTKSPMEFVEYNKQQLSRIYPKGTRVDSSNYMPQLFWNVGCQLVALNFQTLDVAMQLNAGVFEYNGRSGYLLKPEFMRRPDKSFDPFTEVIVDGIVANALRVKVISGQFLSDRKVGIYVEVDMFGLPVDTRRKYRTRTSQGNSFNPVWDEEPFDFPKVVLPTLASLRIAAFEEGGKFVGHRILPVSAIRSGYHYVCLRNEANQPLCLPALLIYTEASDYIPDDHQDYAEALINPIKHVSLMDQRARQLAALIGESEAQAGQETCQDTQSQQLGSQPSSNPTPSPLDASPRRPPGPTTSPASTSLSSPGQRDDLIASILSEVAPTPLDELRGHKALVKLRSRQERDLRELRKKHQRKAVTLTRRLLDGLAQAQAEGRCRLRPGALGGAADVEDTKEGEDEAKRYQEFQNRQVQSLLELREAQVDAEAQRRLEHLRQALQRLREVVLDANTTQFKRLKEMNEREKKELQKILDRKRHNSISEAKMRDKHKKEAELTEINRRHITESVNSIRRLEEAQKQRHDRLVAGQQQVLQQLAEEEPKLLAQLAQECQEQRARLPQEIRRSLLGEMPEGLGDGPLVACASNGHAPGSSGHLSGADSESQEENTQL
ADAM10 confirm: confirmation of inhibitors of human ADAM10. shares compounds with ADAM10 inh. ADAM10 QFRET peptide cleavage, EDANS fluorescence. inhibition, % at 6.95 µM. 1% of 2,100 active. AID 743208;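 active = inhibition above about 20% chosen separately for each screening run, limit read from the data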
ADAM17 ctr: counter-screen for ADAM10 exosite inhibitors: inhibitors of human ADAM17. inhibition, % at 6.95 µM. shares compounds with ADAM10 inh. AID 743214. 0.5% of 2,100 active. ADAM17 QFRET peptide cleavage, EDANS fluorescence;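 active = mean triplicate inhibition above the solvent-only control wells' mean plus 3 SD, cut at about 12% in these data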
ADAM10 ctr: ADAM10 inhibition, counter-screen for ADAM17 exosite hits; shares compounds with ADAM17 inh; inhibition, % at 6.95 µM; recombinant ADAM10, EDANS/DABCYL FRET peptide cleavage, 3 h; 47% of 2,900 active;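 active = mean inhibition over the triplicate runs exceeds the activity threshold set in the earlier primary screen, cut at about 20% in these data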
ADAM17 confirm: confirmation of inhibitors of human ADAM17 | shares compounds with ADAM17 inh | recombinant ADAM17, EDANS/DABCYL QFRET peptide cleavage | inhibition, % at 6.95 µM | 65% of 2,900 active | AID 743257;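 active = mean inhibition across replicates above the hit cutoff set in the primary screen, cut at about 8.5% in these data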
PLCg1 ctr: PLC-gamma1 inhibition, counter-screen for PLC-beta3 hits; shares compounds with PLC-gamma1 inh; purified PLC-gamma1, fluorogenic substrate, fluorescence; inhibition, % at 12.3 µM; 3.1% of 3,300 active; AID 743258; in the data active = inhibition above about 9.5%
PLCb3 confirm: human PLC-beta3 inhibition, confirmation; shares compounds with PLC-gamma1 inh; inhibition, % at 12.3 µM; 1% of 3,300 active; purified PLC-beta3, fluorogenic substrate fluorescence; AID 743261
Of the large screens only hits and unclear results are named; the others gave an inactive call (follow-up assays come after a bar, where shown); ! = not active in a repeat. Cut-off read from the data, not from the text of the source, unless noted: active = inhibition above about 11%; inactive = the rest.

COc1ccc(NC(=O)c2ccccc2)cc1NS(=O)(=O)c1ccc(F)cc1	none
CC(C)(C)NC(=O)[C@@H]1C[C@@H]2CCCC[C@@H]2CN1C[C@@H](O)[C@H](Cc1ccccc1)NC(=O)[C@H](CC(N)=O)NC(=O)c1ccc2ccccc2n1	PLC-gamma1 inh 9.7!, ADAM10 inh 26.3! | ADAM10 confirm inactive | ADAM17 ctr inactive | PLCg1 ctr inactive | PLCb3 confirm inactive
CCC1CO/C(=C(\C(Cl)=C(Cl)Cl)[N+](=O)[O-])N1 (stereo not given)	PLC-gamma1 inh 9.7, ADAM17 inh 13, ADAM10 inh 33 | ADAM10 confirm inactive | ADAM17 ctr inactive | ADAM10 ctr 30 | ADAM17 confirm 17 | PLCg1 ctr inactive | PLCb3 confirm inactive
CN1CCN(c2ccc3c(c2)Oc2ccccc2CN(Cc2cn(Cc4ccc(F)cc4)nn2)S3(=O)=O)CC1	none
COc1ccccc1NC(=O)CNC(c1ccccc1)c1ccccc1	PLC-gamma1 inh 13, ADAM17 inh 9.0, ADAM10 inh 29 | ADAM10 confirm inactive | ADAM17 ctr inactive | ADAM10 ctr 20 | ADAM17 confirm 11 | PLCg1 ctr inactive | PLCb3 confirm inactive
Cc1cc(C)cc(NC(=O)Nc2ccc(-n3ccc(C(F)(F)F)n3)cc2)c1	none
C=CCN1[C@@H](C)COc2cc(N3CCSCC3)ccc2S1(=O)=O	none
O=C(Nc1ccccc1)C1CCN(C(=O)c2ccc([N+](=O)[O-])cc2)CC1	none
CCOC(=O)c1c(CSc2ccc(C)cc2)oc2ccc(O)cc12	ADAM17 inh 12.7, ADAM10 inh 30.4 | ADAM10 confirm inactive | ADAM17 ctr inactive | ADAM10 ctr 46.0 | ADAM17 confirm 18.9
COC(=O)CC[C@H](/C=C/C(=O)OC(C)(C)C)Sc1ccc(C(C)(C)C)cc1	none
C=CC[C@H](CC(=O)N(CCO)Cc1ccccc1)C(=O)N[C@H](COC(=O)[C@@H](CC=C)Cc1ccc(F)cc1)Cc1ccccc1	ADAM17 inh 11, ADAM10 inh 21 | ADAM10 confirm inactive | ADAM17 ctr inactive | ADAM10 ctr 25 | ADAM17 confirm 16
O=C(Cc1ccccc1F)Nc1nc(-c2ccc(F)c(F)c2)cs1	none
COc1ccc(C(c2nnnn2Cc2ccccc2)N2CCN(C/C=C/c3ccccc3)CC2)cc1 (stereo not given)	PLC-gamma1 inh 14, ADAM17 inh 12, ADAM10 inh 24 | ADAM10 confirm inactive | ADAM17 ctr inactive | ADAM10 ctr inactive | ADAM17 confirm 11 | PLCg1 ctr inactive | PLCb3 confirm inactive
C#CCN(C[C@@H]1[C@@H](OC(=O)NC2CCCC2)[C@@H](OC(=O)NC2CCCC2)CN(C(=O)OC(C)C)N1C(=O)OC(C)C)S(=O)(=O)c1ccc(C)cc1	PLC-gamma1 inh 11.4, ADAM17 inh 15.1, ADAM10 inh 32.5 | ADAM10 confirm inactive | ADAM17 ctr inactive | ADAM10 ctr 54.1 | ADAM17 confirm 21.2 | PLCg1 ctr inactive | PLCb3 confirm inactive
Cc1ccc(-c2cc(-c3ccccc3Cl)[nH]n2)c(O)c1	ADAM17 inh 9.5, ADAM10 inh 24 | ADAM10 confirm inactive | ADAM17 ctr inactive | ADAM10 ctr inactive | ADAM17 confirm 9.1

Compound activity from PubChem.
